Among the test systems are NCI-H23 lung; NCI-H226 lung; NCI-H322M lung; HOP-62 NSCLC; NCI-H460 lung; HOP-92 NSCLC; NCI-H522 lung; A549/ATCC NSCLC; 786-0 renal; COLO 205 colon; DU-145 prostate; K-562 leukemia; MALME-3M melanoma; MDA-MB-231 breast; RXF 393 renal; SF-268 CNS; SF-295 CNS; SF-539 CNS; UACC-257 melanoma; M14 melanoma.
Common to all, as to assay: NCI-60 one-dose screen, 48 h (100 = growth as untreated, 0 = no growth, -100 = all killed)
Holding throughout (conditions): 10 µM

Compounds without any hit were thinned out: in the full panel of roughly 83,000, 20% have a hit.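 48-hour exposure, single concentration, 96-well plates; percent growth endpoint where 0 means no net growth. Active: below 10.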 A number with no mark means an inactive call. The source made the active and inactive calls.

These results are taken from PubChem BioAssay (NCI).

As to `CCOC(=O)c1c(C(F)(F)F)n([O-])c2ccc(OC)cc2[n+]1=O`, the growth was 30.3% with NCI-H23 lung; 47.4% with NCI-H226 lung; 58% in the assay with NCI-H322M lung; 17.1% in the assay on HOP-62 NSCLC; 18.7% with NCI-H460 lung; -34.7% (active) in the assay with HOP-92 NSCLC. For the same compound, the growth was -25.9% (active) with NCI-H522 lung; 26.8% with A549/ATCC NSCLC; 42.2% in the assay with 786-0 renal; 31.1% in the assay on COLO 205 colon; 26.2% in the assay on DU-145 prostate; 2.01% (active) in the assay with K-562 leukemia. Moreover, the growth in the assay on MALME-3M melanoma was 25.8%; in the assay with MDA-MB-231 breast, 19.8%; in the assay on RXF 393 renal, 41.9%; in the assay with SF-268 CNS, 31.1%; in the assay on SF-295 CNS, -36% (active); with SF-539 CNS it was 48.8%. The values for the growth with UACC-257 melanoma and in the assay on M14 melanoma were -5.73% (active) and 26.9%, respectively.
For `FC(F)(F)c1ccc(-c2ncc(-c3ccc(C(F)(F)F)cc3)c(NCc3cc(C(F)(F)F)cc(C(F)(F)F)c3)n2)cc1`, the growth in the assay with NCI-H23 lung was 39.3%; with NCI-H226 lung it was 46.7%; in the assay on NCI-H322M lung, 90.9%; in the assay with HOP-62 NSCLC, 62.6%; in the assay with NCI-H460 lung, 38.5%; with HOP-92 NSCLC it was -6.55% (active). Besides, the growth with NCI-H522 lung is 43.3%; in the assay with A549/ATCC NSCLC it was 65.7%; in the assay with 786-0 renal it was 53.9%; in the assay with COLO 205 colon it was 74.9%; in the assay on DU-145 prostate it was 69.6%; with K-562 leukemia it was 44.4%. For the same compound, the growth in the assay on MALME-3M melanoma is 75.4%; in the assay on MDA-MB-231 breast, 72.5%; in the assay on RXF 393 renal, 66.6%; in the assay on SF-268 CNS, 69.3%; in the assay with SF-295 CNS, 9.91% (active); with SF-539 CNS it was 86.7%. In addition, the growth is 87.9% in the assay on UACC-257 melanoma and 73.8% in the assay on M14 melanoma.
For the compound `O=C(CSc1nnc(-c2ccc(Cl)cc2)o1)c1ccccc1`, the growth in the assay with NCI-H23 lung was 88.7%; in the assay with NCI-H226 lung, 96.3%; with NCI-H322M lung it was 119%; with HOP-62 NSCLC, 91.1%; in the assay on NCI-H460 lung, 105%; in the assay with HOP-92 NSCLC it was 107%. Also, the growth with NCI-H522 lung is 78.6%; in the assay on A549/ATCC NSCLC it was 73.2%; with 786-0 renal, 92.8%; in the assay with COLO 205 colon it was 108%; in the assay on DU-145 prostate, 101%; in the assay with K-562 leukemia, 102%. Further, the growth in the assay with MALME-3M melanoma was 112%; in the assay on MDA-MB-231 breast it was 95.2%; with RXF 393 renal, 99.9%; in the assay on SF-268 CNS it was 101%; in the assay on SF-295 CNS, 100%; with SF-539 CNS, 91.4%. Also, the growth in the assay on UACC-257 melanoma was 98.9%; in the assay with M14 melanoma, 108%.
On to `COc1ccc(/C(CS(=O)(=O)c2ccccc2)=N\O)cc1`, for which the growth in the assay on NCI-H23 lung is 105%; in the assay with NCI-H226 lung, 89.1%; in the assay on NCI-H322M lung it was 108%; in the assay with HOP-62 NSCLC it was 109%; in the assay on NCI-H460 lung, 109%; in the assay with HOP-92 NSCLC, 109%. Also, the growth in the assay on NCI-H522 lung was 97.3%; in the assay with A549/ATCC NSCLC, 92.1%; with 786-0 renal it was 104%; in the assay on COLO 205 colon, 114%; with DU-145 prostate, 119%; with K-562 leukemia it was 103%. The growth in the assay with MALME-3M melanoma is 106%; in the assay on MDA-MB-231 breast, 113%; in the assay with RXF 393 renal, 92.1%; in the assay with SF-268 CNS it was 115%; in the assay with SF-295 CNS, 88.5%; with SF-539 CNS, 102%. Also, the growth was 95.8% with UACC-257 melanoma and 109% in the assay with M14 melanoma.
In the case of `Cc1ccc(C)c2c1sc1nc3n[nH]c(N)c3c(=N)n12`, the growth with NCI-H23 lung is 107%; in the assay on NCI-H226 lung it was 105%; in the assay on NCI-H322M lung, 113%; with HOP-62 NSCLC, 104%; in the assay with NCI-H460 lung, 107%; with HOP-92 NSCLC it was 97.2%. The growth with NCI-H522 lung is 87.4%; in the assay with A549/ATCC NSCLC it was 106%; with 786-0 renal, 111%; in the assay on COLO 205 colon it was 112%; with DU-145 prostate, 111%; in the assay on K-562 leukemia, 98.3%. The growth in the assay on MALME-3M melanoma was 128%; with MDA-MB-231 breast, 101%; with RXF 393 renal, 112%; in the assay on SF-268 CNS it was 109%; in the assay on SF-295 CNS, 106%; in the assay on SF-539 CNS it was 101%. Besides, the growth in the assay with UACC-257 melanoma is 104%.
Take `CCNC(=S)NN`: the growth in the assay on NCI-H23 lung is 93.1%; in the assay with NCI-H226 lung, 99.1%; with NCI-H322M lung, 78.7%; with HOP-62 NSCLC it was 76.2%; in the assay on NCI-H460 lung, 95.6%; in the assay with HOP-92 NSCLC it was 87.3%. Also, the growth with NCI-H522 lung was 105%; with A549/ATCC NSCLC, 72.5%; in the assay with 786-0 renal, 99.5%; in the assay on COLO 205 colon it was 106%; in the assay on DU-145 prostate, 97.9%; in the assay with K-562 leukemia, 43.9%. In addition, the growth in the assay on MALME-3M melanoma was 70.4%; with MDA-MB-231 breast it was 90.5%; in the assay with RXF 393 renal it was 100%; in the assay on SF-268 CNS, 103%; in the assay on SF-295 CNS it was 89.4%; in the assay with SF-539 CNS, 100%. The growth with UACC-257 melanoma is 56.8%.
Take `O=C(N/N=c1/ccoc2cccnc12)N1CCN(c2ncccn2)CC1`: the growth in the assay on NCI-H23 lung is 26.4%; in the assay on NCI-H226 lung, 37.6%; in the assay on NCI-H322M lung it was 39.1%; in the assay with HOP-62 NSCLC, 24.5%; in the assay on NCI-H460 lung, 15.2%; in the assay on HOP-92 NSCLC, 64.2%. Also, the growth in the assay on NCI-H522 lung is 9.96% (active); with A549/ATCC NSCLC, 17.6%; in the assay on 786-0 renal, 40.4%; in the assay with COLO 205 colon, 4.3% (active); with DU-145 prostate, 50.5%; in the assay with K-562 leukemia, 9.99% (active). In addition, the growth with MALME-3M melanoma was 55.5%; in the assay on MDA-MB-231 breast, 40%; in the assay on RXF 393 renal it was 66.8%; in the assay with SF-268 CNS it was 37.3%; in the assay on SF-295 CNS it was 15.9%; in the assay on SF-539 CNS it was 45.3%. In the assay on UACC-257 melanoma, the growth was 5.91% (active).
Consider `COc1ccc(CCc2nc3cc(-c4c(C)noc4C)ccc3n2CCN2CCOCC2)cc1`, for which the growth in the assay on NCI-H23 lung is 49.5%; with NCI-H226 lung it was 48.3%; in the assay on NCI-H322M lung, 75.8%; with HOP-62 NSCLC, 40.2%; with NCI-H460 lung, 30.4%; with HOP-92 NSCLC, -7.34% (active). Besides, the growth in the assay with NCI-H522 lung is 12%; with A549/ATCC NSCLC, 26.4%; with 786-0 renal it was 60.8%; with COLO 205 colon, 5.86% (active); in the assay on DU-145 prostate, 80.1%; in the assay on K-562 leukemia it was 13.7%. Further, the growth is -37.4% (active) in the assay with MALME-3M melanoma; 81.7% in the assay with MDA-MB-231 breast; 70.1% with RXF 393 renal; 50.4% in the assay with SF-268 CNS; -35% (active) in the assay on SF-295 CNS; 90.4% in the assay on SF-539 CNS. The growth was 12.9% in the assay on UACC-257 melanoma and 20.6% in the assay with M14 melanoma.
